Some test systems named below: S6K1; SBK1; SGK2; SGK3; SGK; SIK2; SIK; SLK.
Holding throughout (conditions): concentration: 1 μM,replicates: in singlicate; n = 1
Test [1] concerns T1, RSK4(Kin.Dom.1-N-terminal).
T1 construct: gene RPS6KA6

Test [2] relates to T2, RSK4(Kin.Dom.2-C-terminal).
T2 construct: gene RPS6KA6
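Also: KINOMEscan kinase panel screen.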

Take `Cn1ccc2ncnc(Oc3ccc(NC(=O)Nc4cncc(C(F)(F)F)c4)c(Cl)c3)c21`: the “%Inh” value was determined as 0% in test [1]; 12% in [2]; 0% in the test on S6K1; 0% in the test with SBK1; 0% in the test with SGK2; 0% in the test with SGK3. Also, the “%Inh” value is recorded as 0% in the test with SGK, 0% with SIK2, 0% in the test with SIK and 20% in the test with SLK.

Take `COc1cc2nccc(Nc3ccc(Oc4ccccc4)cc3)c2cc1OC.Cl` [GI261656]: the “%Inh” value in test [1] is on record as 0%; in [2] it was 9%; in the test with S6K1, 0%; in the test with SBK1 it was 0%; in the test with SGK2, 0%; in the test on SGK3, 0%. Moreover, the “%Inh” value is reported as 0% in the test with SGK, 0% in the test with SIK2, 0% in the test with SIK and 26% in the test on SLK.

On to `CN(c1ccccc1CNc1nc(Nc2ccc3c(c2)CC(=O)N3)ncc1C(F)(F)F)S(C)(=O)=O`, for which the “%Inh” value in test [1] came out at 67%; in test [2], 2%; with S6K1 it was 22%; with SBK1 it was 3%; in the test with SGK2, 0%; in the test with SGK3, 32%. Further, the “%Inh” value stood at 18% with SGK, 40% in the test on SIK2, 16% in the test with SIK and 94.8% in the test with SLK.

As to `C[C@@H]1CNc2c(sc3ccc4nc(-c5ccncc5)ccc4c23)C(=O)N1`, the “%Inh” value in [1] came out at 38%; in test [2], 21%; in the test on S6K1, 0%; in the test with SBK1 it was 30%; in the test on SGK2, 0%; with SGK3, 18%. The “%Inh” value with SGK stood at 0%; in the test on SIK2 it was 0%; in the test with SIK, 5%; in the test on SLK it was 1%.

As to `C[C@@H](Oc1cc(-n2cnc3ccc(-c4ccncc4)cc32)sc1C(N)=O)c1ccccc1Cl` [GSK483724], the “%Inh” value is given as 12% in test [1]; 0% in test [2]; 0% in the test with S6K1; 6% with SBK1; 14% in the test with SGK2; 0% in the test on SGK3. The “%Inh” value with SGK came out at 7%; in the test with SIK2, 0%; in the test on SIK, 11%; in the test with SLK, 95.5%.

Take `Cl.Cl.NC[C@H](CC1CCCCC1)NC(=O)c1ccc(-c2ccnc3[nH]ccc23)s1` [GSK1581428]: the “%Inh” value in [1] was 84%; in test [2], 12%; with S6K1, 93%; with SBK1, 88%; with SGK2, 79%; in the test on SGK3, 92.9%. Also, the “%Inh” value with SGK was 80%; in the test on SIK2, 16%; with SIK, 11%; in the test with SLK, 75%.

On to `COC(=O)c1cccc(NC(=O)NC2CCN(c3ccnc(Nc4cc(OC)c(OC)c(OC)c4)n3)C2)c1` (stereo not drawn) [GSK1379767], for which the “%Inh” value in [1] is reported as 0%; in [2], 16%; in the test on S6K1, 0%; with SBK1, 6%; with SGK2 it was 0%; with SGK3, 2%. Also, the “%Inh” value in the test with SGK came to 0%; in the test on SIK2, 5%; with SIK, 0%; in the test with SLK, 28%.

Regarding `COc1cc2ncn(-c3cc(OCC4CCCCC4)c(C(N)=O)s3)c2cc1OC` [GSK204559], the “%Inh” value in [1] came to 3%; in test [2], 20%; in the test with S6K1 it was 0%; with SBK1 it was 22%; with SGK2, 0%; in the test on SGK3, 9%. Besides, the “%Inh” value with SGK came to 0%; with SIK2 it was 0%; with SIK, 4%; with SLK, 80%.

For `CN(c1cccc(CNc2nc(Nc3ccc4c(c3)CC(=O)N4)ncc2C(F)(F)F)c1)S(C)(=O)=O`, the “%Inh” value was 77% in test [1]; 54% in [2]; 42% with S6K1; 48% with SBK1; 0% in the test with SGK2; 2% in the test on SGK3. Further, the “%Inh” value in the test with SGK turned out to be 31%; with SIK2 it was 56%; with SIK, 25%; with SLK, 33%.

In the case of `Cn1ccc2ncnc(Oc3ccc(NC(=O)Nc4cccc(C(F)(F)F)c4)c(Cl)c3)c21`, the “%Inh” value came to 0% in test [1]; 41% in [2]; 2% in the test on S6K1; 0% with SBK1; 0% in the test with SGK2; 0% in the test with SGK3. Besides, the “%Inh” value with SGK was 0%; with SIK2, 9%; in the test on SIK, 10%; in the test on SLK, 63%.

For the compound `CC(C)S(=O)(=O)N1CCN(Cc2ccc3c(c2)nc(NC(=O)c2ccsc2)n3C[C@H](O)c2ccccc2)CC1` [GW635815], the “%Inh” value in test [1] was found to be 54%; in test [2] it was 9%; in the test with S6K1 it was 13%; in the test on SBK1 it was 59%; in the test with SGK2, 0%; in the test on SGK3, 3%. Further, the “%Inh” value in the test on SGK was determined as 0%; in the test with SIK2, 19%; with SIK, 0%; in the test with SLK, 33%.

Regarding `OCCn1cc(-c2cnc3nnn(Cc4ccc5ncccc5c4)c3n2)cn1`, the “%Inh” value in test [1] came to 0%; in [2], 1%; in the test on S6K1, 0%; with SBK1, 0%; in the test with SGK2, 0%; in the test on SGK3 it was 15%. Also, the “%Inh” value in the test on SGK, with SIK2, with SIK and in the test on SLK was 0% in each case.

As for `COc1ccc(Nc2nccc(N3CCC(NC(=O)c4cccc(C#N)c4)C3)n2)cc1` (stereo not drawn) [GSK1379730], the “%Inh” value amounted to 0% in test [1]; 0% in test [2]; 0% in the test with S6K1; 6% in the test with SBK1; 0% in the test on SGK2; 0% in the test on SGK3. The “%Inh” value in the test on SGK came to 0%; in the test on SIK2, 0%; in the test on SIK, 18%; with SLK it was 30%.

For `Cc1cccc(-c2nc(Nc3ccncc3)c3sccc3n2)n1` [GW869641], the “%Inh” value was 41% in [1]; 37% in test [2]; 13% in the test with S6K1; 58% with SBK1; 11% in the test with SGK2; 27% with SGK3. The “%Inh” value in the test with SGK was found to be 24%; in the test with SIK2, 0%; in the test with SIK it was 7%; in the test with SLK, 57%.

For the compound `Cn1ccc2ncnc(Oc3ccc(NC(=O)Nc4cnn(C(C)(C)C)c4)c(Cl)c3)c21`, the “%Inh” value in [1] is given as 22%; in test [2], 0%; in the test with S6K1 it was 1%; in the test on SBK1 it was 0%; with SGK2, 12%; in the test on SGK3, 2%. The “%Inh” value in the test with SGK was determined as 10%; with SIK2, 10%; in the test with SIK, 14%; in the test on SLK, 79%.

These data come from PMC5540273 (PLoS ONE, 2017).
